# Screen size: about 300,000 compounds; about 37,000 (12%) were called active. The sample holds actives, similar compounds and a random draw of the others, so the mix is not that of the screen. Rule as the data show it: active = max response mostly above about 13% (no sharp cut-off); inactive = mostly below about 14%.
# Experiment: Cycloheximide Counterscreen for Small Molecule Inhibitors of Shiga Toxin; also: read at 38.3 µM for the half of the compounds with a filed dose; 0% is about no effect
# Conditions: cell reporter, cycloheximide protein synthesis inhibition counterscreen; stronger effect = higher value
row,SMILES,max response
1,CC(C)OCCCNC(=O)CNC(=O)c1cccs1,-3.03% (inactive)
2,C/C(=N\Nc1nc2ccccc2[nH]1)c1cccs1,36.7% (active)
3,COCCn1c(SCC(=O)Nc2cc(Cl)ccc2OC)nc2c(c1=O)SC(C)C2 (stereo not given),-1.62% (inactive)
4,CN(C)c1ccnc2sc(C(=O)c3ccccc3)c(N)c12,57.9% (active)
5,CCCCNC(=O)c1cn(CC)c2cc(N3CCN(C(=O)c4ccco4)CC3)c(F)cc2c1=O,-2.67% (inactive)
6,O=C(Nc1cccc(-c2nc3ncccc3o2)c1)c1ccco1,29.9% (active)
7,Cc1ccc2c(c1)c1ncn(Cc3ccc(F)cc3)c(=O)c1n2C,-2.24% (inactive)
8,O=C(Nc1ccccc1F)c1cc(S(=O)(=O)N2CCCCC2)cs1,13.9% (active)
9,COc1ccc(C(=O)Nc2nc(-c3ccc(OC)cc3)c(-c3ccc([N+](=O)[O-])cc3)s2)cc1,9.79% (inactive)
10,COc1ccc(NC(=O)CCNC(=O)Cn2cnc3sc4c(c3c2=O)CCCC4)cc1OC,-3.75% (inactive)
11,CN(CC(=O)O)S(=O)(=O)c1ccc2oc3ccccc3c2c1,1.18% (inactive)
12,CC(=O)Nc1ccc(S(=O)(=O)NCC2CCC(C(=O)NCCc3ccccc3)CC2)cc1 (stereo not given),-1.06% (inactive)
13,CCOC(=O)c1cccc(NC(=O)CCc2nnc3ccc(N4CCOCC4)nn23)c1,0.592% (inactive)
14,COc1ccc(NS(=O)(=O)c2ccc(O)c(C(=O)OCC(=O)NC3CCCCC3)c2)cc1,0.885% (inactive)
15,Cc1cc(C(=O)N/N=C/c2ccc(N3CCOCC3)cc2)c(C)o1,26.5% (active)
16,CCOc1ccccc1NC(=O)CCc1nnc2ccc(NCc3ccco3)nn12,2.03% (inactive)
17,C/C(=N\N=C(N)N)c1ccc(Cl)cc1,-3.34% (inactive)
18,COc1ccc(-c2nc3cc([N+](=O)[O-])ccc3o2)cc1OC,24% (active)
19,C=CCN1C(=O)C(Cc2cccc(Cl)c2)S/C1=N/N=C/c1ccco1 (stereo not given),6.81% (inactive)
20,COc1ccc(OC)c2[nH]c(=O)c(CCNC(=O)C(=O)c3c[nH]c4ccccc34)cc12,-1.63% (inactive)

row,SMILES,max response
1,Cc1nc2cc(NC(=O)NCc3ccccc3)ccc2o1,21.4% (active)
2,COc1cc(NC(=O)C2CC(c3ccccc3O)=NO2)c(OC)cc1Cl (stereo not given),-1.7% (inactive)
3,Cn1c(SCC(=O)C(C)(C)C)nnc1-c1ccccn1,18.9% (inactive)
4,Cc1cnc(NC(=O)CSc2c(Cl)cccc2Cl)s1,5.96% (inactive)
5,CC(NC(=O)Nc1ccccc1)c1ccccc1 (stereo not given),14.1% (inactive)
6,O=C(Nc1cccc(F)c1)NC1CCCc2ccccc21 (stereo not given),-2.71% (inactive)
7,Cn1cccc1Cc1nnc(SCC(=O)NCc2ccc3c(c2)OCO3)n1CCc1ccccc1,1.14% (inactive)
8,CCOC(=O)c1cc(C)nc(S(C)(=O)=O)c1C#N,24.3% (active)
9,CC(=O)Nc1ccc(NC(=O)C2CCCN2S(=O)(=O)c2cccc(C(F)(F)F)c2)cc1 (stereo not given),0.889% (inactive)
10,Cc1cc(NC(=O)CSc2nnc(-c3ccc(Cl)s3)o2)no1,5.82% (inactive)
11,Cc1ccc(-c2csc(NC(=O)c3cnccn3)n2)cc1C,1.6% (inactive)
12,CCN(CC)CCOCCOc1ccc(Cl)c2ccccc12,-2.87% (inactive)
13,CCOC(=O)CSc1nc(N2CCOCC2)c2c(c1C#N)CC(C(C)C)OC2 (stereo not given),-2.94% (inactive)
14,O=C(Nc1ccc(F)cc1)C(=O)c1cn(CC(=O)N2CCOCC2)c2ccccc12,-0.871% (inactive)
15,CN(CC(=O)NCc1ccc(Cl)cc1)S(=O)(=O)c1cccs1,10.2% (active)
16,Cc1cc(-n2nc(C)cc2C)n2nc(C)c(-c3ccccc3)c2n1,-1.22% (inactive)
17,Cc1cc(C)nc(NC(=O)Nc2ccccc2C(F)(F)F)n1,25.8% (active)
18,COc1ccc(-c2cc(=O)oc3cc(OC(C)C(=O)Nc4ccc(CN5CCOCC5)cc4)ccc23)cc1 (stereo not given),-4.69% (inactive)
19,CCOC(=O)C1C(c2ccc(O)cc2)NC(=O)NC1(O)C(F)(F)F (stereo not given),-1.88% (inactive)
20,O=C1CCC([N+](=O)[O-])C(c2ccccc2Br)N1 (stereo not given),-3.57% (inactive)

row,SMILES,max response
1,COc1cc(C(=O)N2C(=O)c3cccc(N)c3C2=O)cc(OC)c1OC,2.15% (inactive)
2,Cc1cccc(NC(=O)c2cc([N+](=O)[O-])ccc2N2CCN(C)CC2)c1,-4.47% (inactive)
3,Cc1nc2ccc(N3CCN(C)CC3)cc2nc1C,40.7% (active)
4,O=C(NCc1cccs1)c1cc(-c2ccccn2)nc2ccc(Br)cc12,-5.76% (inactive)
5,Cc1ccccc1-c1nc(CS(=O)(=O)CC(=O)N2CCc3ccccc3C2)c(C)o1,0.61% (inactive)
6,c1ccc(CSc2nnc(-c3ccco3)n2Cc2ccccc2)cc1,27.8% (active)
7,COc1cc(NC(=O)C2=CC(c3ccco3)=NS(=O)(=O)N2C)cc(OC)c1OC,2.06% (inactive)
8,CN(C)S(=O)(=O)c1cccc(NC(=O)COC(=O)C2(c3ccccc3F)CCCC2)c1,-2.67% (inactive)
9,COc1cc(/C=N/NC(=O)c2ccoc2C)ccc1OCCN1CCCCC1,15.6% (inactive)
10,O=C(Cn1nc(Cc2cccnc2)c2ccccc2c1=O)NCC1COc2ccccc2O1 (stereo not given),-4.83% (inactive)
11,CCOc1ccc(OCC)c(NC(=O)CSc2nnc(Cn3cnc4ccccc43)n2C)c1,-0.798% (inactive)
12,Cc1cc(NC(=O)c2ccco2)c(=O)n(Cc2c(F)cccc2Cl)c1,-2.05% (inactive)
13,Cc1c(/C=N\NC(=O)c2cc3ccccc3o2)c2ccccc2n1C,5.05% (inactive)
14,COc1ccc(NC(C(=O)Nc2cccc(C(C)=O)c2)c2ccccc2)cc1 (stereo not given),12.5% (active)
15,OCCC#Cc1ccc(CN2CCN(Cc3ccsc3)C(CCO)C2)cc1 (stereo not given),11.5% (inactive)
16,Cc1ccc(-c2csc(N3CCN(c4cc5c(cc4Cl)nc(-c4ccncc4)n5CCOCCO)CC3)n2)cc1,-1.79% (inactive)
17,CCSc1nc(O)c(C(c2cccc(OC)c2)c2c(O)nc(SCC)[nH]c2=O)c(=O)[nH]1,4% (inactive)
18,Cn1c(SCC(=O)c2cccs2)nnc1-c1ccco1,29.8% (active)
19,CCCCCC(=O)Nc1ccc(C(=O)N/N=C/c2ccc([N+](=O)[O-])cc2)cc1,-2.53% (inactive)
20,COc1ccc(SC[C@H](Cc2ccccc2)N2CCN(CCc3ccccc3)CCC2=O)cc1,-4.06% (inactive)

# Source: PubChem BioAssay AID2314 (National Center for Advancing Translational Sciences (NCATS), 2010)
